Laboratory results published in PubChem BioAssay (NCATS).
Results filed as inconclusive are left out. Where a call stands in place of a potency, no number is given. The source made the active and inactive calls. Calls come from the whole dose curve; as a rule, active = well fitted curve in the direction sought with a large enough effect; inconclusive = small, poorly fitted or top-dose-only effect, or another doubt; inactive = no such curve, though single readings can be large; an effect the other way counts as inactive or inconclusive.

Key:
[1] = molecular target: Rap guanine nucleotide exchange factor 3 (Homo sapiens) (UniProt O95398); test: Confirmatory qHTS for antagonist of cAMP-regulated guanine nucleotide exchange factor 3 (EPAC1) (AID 1645880); note: nearly all actives have a fitted effect of over 55% in size; note: potency is the fitted concentration of half-maximal effect
Rap guanine nucleotide exchange factor 3 (Homo sapiens), sequence (O95398 whole entry, looked up): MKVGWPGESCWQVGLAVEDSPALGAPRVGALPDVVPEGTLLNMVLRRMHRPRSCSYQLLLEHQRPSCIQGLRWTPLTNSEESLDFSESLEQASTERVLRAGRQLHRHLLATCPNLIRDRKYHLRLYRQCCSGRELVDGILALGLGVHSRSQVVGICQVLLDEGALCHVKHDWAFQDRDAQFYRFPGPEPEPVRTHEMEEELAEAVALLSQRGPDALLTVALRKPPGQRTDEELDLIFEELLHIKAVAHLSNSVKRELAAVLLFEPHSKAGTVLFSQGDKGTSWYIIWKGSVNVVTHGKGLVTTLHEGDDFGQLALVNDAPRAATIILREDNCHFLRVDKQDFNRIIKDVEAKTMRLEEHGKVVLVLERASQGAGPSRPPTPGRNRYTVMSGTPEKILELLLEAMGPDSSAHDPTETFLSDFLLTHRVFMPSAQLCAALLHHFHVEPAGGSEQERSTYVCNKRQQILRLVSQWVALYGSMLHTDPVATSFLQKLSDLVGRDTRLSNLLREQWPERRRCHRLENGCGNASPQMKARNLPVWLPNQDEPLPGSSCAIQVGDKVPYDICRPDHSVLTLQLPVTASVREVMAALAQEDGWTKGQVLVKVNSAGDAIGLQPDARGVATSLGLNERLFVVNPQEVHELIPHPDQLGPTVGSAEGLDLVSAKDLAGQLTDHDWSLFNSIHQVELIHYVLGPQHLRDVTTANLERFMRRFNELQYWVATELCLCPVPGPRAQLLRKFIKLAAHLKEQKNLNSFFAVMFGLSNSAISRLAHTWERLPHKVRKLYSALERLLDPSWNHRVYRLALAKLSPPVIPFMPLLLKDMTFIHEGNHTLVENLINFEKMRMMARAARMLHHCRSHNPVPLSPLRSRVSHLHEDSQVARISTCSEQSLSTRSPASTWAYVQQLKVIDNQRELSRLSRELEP
Procedure, shortened: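 Nucleotide exchange uses 100 nM EPAC1, 250 nM RAP1B-BODIPY-GDP and 50 uM GDP, with compounds in a concentration-titration series. After 5 min at room temperature, fluorescence (480 nm ex/540 nm em) is read every 5 min for 30 min. Data are normalized to control ATA and DMSO.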

[2] = molecular target: Rap guanine nucleotide exchange factor 3 (Homo sapiens) (UniProt O95398); test: Confirmatory qHTS for agonist of cAMP-regulated guanine nucleotide exchange factor 3 (EPAC1) (AID 1645881); note: nearly all actives have a fitted effect of over 75% in size; note: potency is the fitted concentration of half-maximal effect;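 for activation: EPAC1 catalysed release of BODIPY-GDP from Rap1B seen as fluorescence loss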
[3] = molecular target: Rap guanine nucleotide exchange factor 4 (Homo sapiens) (UniProt Q8WZA2); test: Confirmatory qHTS for agonist of cAMP-regulated guanine nucleotide exchange factor 4 (EPAC2) (AID 1645884);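 note: nucleotide exchange releases bodipy-GDP from Rap1 and this lowers its fluorescence; nearly all actives have a fitted effect of over 65% in size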; note: potency is the fitted concentration of half-maximal effect
Rap guanine nucleotide exchange factor 4 (Homo sapiens), sequence (Q8WZA2 whole entry, looked up): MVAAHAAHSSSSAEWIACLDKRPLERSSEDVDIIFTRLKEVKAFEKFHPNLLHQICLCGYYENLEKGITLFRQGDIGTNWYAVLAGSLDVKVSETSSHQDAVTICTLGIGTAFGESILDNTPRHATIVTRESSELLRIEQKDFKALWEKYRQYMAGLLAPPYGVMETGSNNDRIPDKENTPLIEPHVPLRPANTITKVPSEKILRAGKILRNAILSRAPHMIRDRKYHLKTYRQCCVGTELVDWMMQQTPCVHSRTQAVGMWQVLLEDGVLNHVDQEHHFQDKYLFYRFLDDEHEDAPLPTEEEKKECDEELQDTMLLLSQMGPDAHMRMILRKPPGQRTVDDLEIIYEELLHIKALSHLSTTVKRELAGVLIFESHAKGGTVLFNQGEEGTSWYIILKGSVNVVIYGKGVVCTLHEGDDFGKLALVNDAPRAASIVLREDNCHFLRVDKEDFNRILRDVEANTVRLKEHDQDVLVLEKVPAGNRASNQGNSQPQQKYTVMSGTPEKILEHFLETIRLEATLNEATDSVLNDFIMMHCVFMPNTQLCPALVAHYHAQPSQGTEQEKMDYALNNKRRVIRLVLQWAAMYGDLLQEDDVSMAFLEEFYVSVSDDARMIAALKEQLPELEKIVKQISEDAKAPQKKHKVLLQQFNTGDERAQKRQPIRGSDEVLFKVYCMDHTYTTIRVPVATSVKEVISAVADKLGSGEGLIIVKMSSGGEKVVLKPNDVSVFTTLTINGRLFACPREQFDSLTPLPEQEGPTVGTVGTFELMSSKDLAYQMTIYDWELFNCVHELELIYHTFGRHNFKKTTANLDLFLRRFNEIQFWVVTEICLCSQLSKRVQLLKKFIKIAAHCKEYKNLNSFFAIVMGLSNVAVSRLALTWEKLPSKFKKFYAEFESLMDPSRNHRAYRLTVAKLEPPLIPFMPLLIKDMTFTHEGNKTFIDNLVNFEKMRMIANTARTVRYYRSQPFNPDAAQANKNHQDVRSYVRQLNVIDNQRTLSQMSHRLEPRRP

[4] = molecular target: Rap guanine nucleotide exchange factor 4 (Homo sapiens) (UniProt Q8WZA2); test: Confirmatory qHTS for antagonist of cAMP-regulated guanine nucleotide exchange factor 4 (EPAC2) (AID 1645885); note: nearly all actives have a fitted effect of over 25% in size; note: potency is the fitted concentration of half-maximal effect
[5] = molecular target: Rap guanine nucleotide exchange factor 3 (Homo sapiens) (UniProt O95398); test: Counterscreen qHTS for antagonist of cAMP-regulated guanine nucleotide exchange factor 3 (EPAC1) (AID 1645888);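 note: fluorescence loss as bound BODIPY-GDP is released from Rap1B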
Procedure, shortened: (§1)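 Measured: fluorescence of BODIPY-GDP bound to Rap1B, which falls as exchange proceeds. Conditions include 50 uM competing GDP, 5 and 30 min reads, and a later cAMP challenge for antagonist detection.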

[6] = molecular target: Rap guanine nucleotide exchange factor 3 (Homo sapiens) (UniProt O95398); test: Counterscreen qHTS for agonist of cAMP-regulated guanine nucleotide exchange factor 3 (EPAC1) (AID 1645889); note: nearly all actives have a fitted effect of over 40% in size; note: potency is the fitted concentration of half-maximal effect
Procedure, shortened: as §1

Row | SMILES | Potency [1] | Potency [2] | Potency [3] | Potency [4] | Potency [5] | Potency [6] | activation [3] | activity change, negative = inhibition [5] | activation [6]
1 | COc1cc(/C=C(\C#N)C(=O)NC(C)C)cc(Cl)c1O | inactive | inactive | inactive | inactive | inactive | inactive |  |  | 
2 | O=C(O)CCN1C(=O)/C(=C\c2cccc(Oc3ccccc3)c2)SC1=S | 26.9 µM (active) | inactive | inactive | 21.3 µM (active) | inactive | inactive |  |  | 
3 | OC1C2CN3CCN(C2)CC1(Cc1ccccc1)C3 (configuration not stated) | inactive | inactive |  | inactive |  |  | 3.83% [at 17.1 µM, percent relative to cAMP agonist control] (inactive) | -12.7% [at 30.8 µM] (inactive) | 28.2% [at 30.8 µM] (inactive)
4 | CC1(C(=O)NS(=O)(=O)c2cccc(F)c2)CCN1C(=O)C1(c2ccc(Cl)cc2)CCC1 (configuration not stated) | 19 µM (active) | inactive | inactive | inactive | inactive | inactive |  |  | 
5 | Cc1ccc2c(c1)c(/C=C/c1cc[n+](C)cc1)c(C)n2C | inactive | 100 µM (active) | 100 µM (active) | inactive | inactive | 8.91 µM (active) |  |  | 
6 | Cc1cc2c(c(=O)o1)C(c1ccc([N+](=O)[O-])o1)C(C#N)=C(N)O2 (configuration not stated) | inactive | inactive | inactive | inactive | inactive | inactive |  |  | 
7 | CC(=O)Oc1c(Sc2ccccc2[N+](=O)[O-])c(C)nn1C(C)(C)C | 42.6 µM (active) | inactive | inactive | inactive | inactive | inactive |  |  | 
8 | COc1ccc(C/C(C)=N/NC(=O)c2cccnc2)cc1 | inactive | inactive |  | inactive |  |  | -0.201% [at 17.1 µM, percent relative to cAMP agonist control] (inactive) | -16% [at 30.8 µM] (inactive) | 7.53% [at 30.8 µM] (inactive)
9 | CC(=O)N1c2ccc(S(=O)(=O)NCCc3ccccc3)cc2CC1C (configuration not stated) | inactive | inactive | inactive | inactive | inactive | inactive |  |  | 
10 | CC1CCC2=NN(C(=O)c3ccco3)C(O)(C(F)(F)F)C2C1 (configuration not stated) | inactive | inactive |  | inactive |  |  | 4.2% [at 17.1 µM, percent relative to cAMP agonist control] (inactive) | -9.1% [at 30.8 µM] (inactive) | -2.19% [at 30.8 µM] (inactive)
11 | CC1=C(C(=O)NC2CCC(C)CC2)C2(CCC(C)CC2)OC1=O (configuration not stated) | inactive | inactive |  | inactive |  |  | 1.07% [at 17.1 µM, percent relative to cAMP agonist control] (inactive) | -11.5% [at 30.8 µM] (inactive) | -0.546% [at 30.8 µM] (inactive)
12 | CCOC(=O)/C(C#N)=C/c1ccc(N2CCCCC2)cc1 | inactive | 56.2 µM (active) |  | inactive |  |  | 7.82% [at 17.1 µM, percent relative to cAMP agonist control] (inactive) | -1.56% [at 30.8 µM] (inactive) | 18.2% [at 30.8 µM] (inactive)
13 | O=C(NCCS(=O)(=O)N1CCN(c2cccc(Cl)c2)CC1)c1ccc2c(c1)OCO2 | inactive | inactive | inactive | inactive | inactive | inactive |  |  | 
14 | Cc1ccccc1CN1C(=O)c2ccccc2Sc2ccc(C(=O)O)cc21 | inactive | inactive | inactive | inactive | inactive | inactive |  |  | 
15 | CC1CN(C(=O)COC(=O)COc2ccc(C#N)cc2)CC(C)O1 (configuration not stated) | inactive | inactive |  | inactive |  |  | -1.51% [at 17.1 µM, percent relative to cAMP agonist control] (inactive) | -3.73% [at 30.8 µM] (inactive) | 1.53% [at 30.8 µM] (inactive)
16 | Cc1ccc(C2=NOC(=O)/C2=C\c2ccc(C)o2)cc1 | 75.7 µM (active) | inactive | inactive | inactive | inactive | inactive |  |  | 
17 | CCc1nnc(NS(=O)(=O)c2ccc(Nc3ccc([N+](=O)[O-])c4nonc34)cc2)s1 | 42.6 µM (active) | inactive | inactive | inactive | inactive | inactive |  |  | 
18 | CCOc1cc(/C=N/Nc2nc(-c3cccs3)c(NC(C)=O)s2)ccc1O | inactive | inactive | inactive | inactive | inactive | inactive |  |  | 
19 | CC1(C)CC(=O)c2sc(N3CCCCC3)nc2C1 | inactive | inactive | inactive | 75.7 µM (active) | inactive | inactive |  |  | 
20 | Oc1ccccc1-c1nc(NCc2ccccc2)c2ccccc2n1 | inactive | inactive | inactive | inactive | inactive | inactive |  |  | 
21 | COc1ccc(NC(=O)Cn2cnc3sc(C)c(S(=O)(=O)N4CCOCC4)c3c2=O)c(OC)c1 | inactive | inactive |  | inactive |  |  | -0.644% [at 17.1 µM, percent relative to cAMP agonist control] (inactive) | -23.9% [at 30.8 µM] (inactive) | 3.18% [at 30.8 µM] (inactive)

Row | SMILES | Potency [1] | Potency [2] | Potency [3] | Potency [4] | Potency [5] | Potency [6] | activation [3] | activity change, negative = inhibition [5] | activation [6]
22 | CCOc1ccc(Oc2ccccc2NC(=O)CN2C(=O)NC3(CCCC3)C2=O)cc1 | inactive | inactive |  | inactive |  |  | -25.9% [at 17.1 µM, percent relative to cAMP agonist control] (inactive) | -5.88% [at 30.8 µM] (inactive) | 10.7% [at 30.8 µM] (inactive)
23 | O=S(=O)(Nc1nccs1)c1ccc(NCc2cc(Br)cc(Br)c2O)cc1 | 56.2 µM (active) | inactive |  | 1.51 µM (active) |  |  | -0.584% [at 17.1 µM, percent relative to cAMP agonist control] (inactive) | 9.07% [at 30.8 µM] (inactive) | 31.2% [at 30.8 µM] (inactive)
24 | O=C(O)c1ccc(N/N=C/c2ccc3c(c2)OCO3)cc1 | inactive | inactive | inactive | 33.8 µM (active) | inactive | inactive |  |  | 
25 | COc1cn(CC(=O)Nc2cccc(C)c2C)c(CN2CCCCC2)cc1=O | inactive | inactive | inactive | inactive | inactive | inactive |  |  | 
26 | COC(=O)CC1(C(=O)OC)Oc2ccc(Br)cc2C(=O)N1c1cc(Cl)cc(Cl)c1 (configuration not stated) | inactive | inactive |  | 2.13 µM (active) |  | 0.0282 µM (active) | 5.41% [at 17.1 µM, percent relative to cAMP agonist control] (inactive) | -4.58% [at 30.8 µM] (inactive) | 
27 | CC1(C(=O)O)CCC2(C)CCC3(C)C(=CC(=O)C4C5(C)CCC(=O)C(C)(C)C5CCC43C)C2C1 (configuration not stated) | inactive | inactive | inactive | inactive | inactive | inactive |  |  | 
28 | COc1cnc(-c2ccccn2)nc1Oc1c(C)cccc1C | inactive | inactive | inactive | inactive | inactive | inactive |  |  | 
29 | COc1ccc(CNc2cccnc2)c(OC)c1OC | inactive | inactive |  | inactive |  |  | -6.76% [at 17.1 µM, percent relative to cAMP agonist control] (inactive) | -16% [at 30.8 µM] (inactive) | 15.5% [at 30.8 µM] (inactive)
30 | CC(=O)C1=C(c2ccc(C)cc2)N(C(C)=O)n2c(nnc2C2CCCCC2)S1 | inactive | inactive | inactive | inactive | inactive | inactive |  |  | 
31 | COc1ccccc1N1CC(C(=O)Nc2cc(C(F)(F)F)ccc2N2CCCC2)CC1=O (configuration not stated) | inactive | inactive |  | inactive |  |  | 9.01% [at 17.1 µM, percent relative to cAMP agonist control] (inactive) | -8.33% [at 30.8 µM] (inactive) | 9.96% [at 30.8 µM] (inactive)
32 | CC(C)(C)c1ccc(C(CC(=O)O)NC(=O)CSc2ccccc2)cc1 (configuration not stated) | inactive | inactive | inactive | inactive | inactive | inactive |  |  | 
33 | COc1cc2ccccc2cc1C(=O)N1CC(C)CC(C)C1 (configuration not stated) | inactive | inactive |  | inactive |  |  | 1.37% [at 17.1 µM, percent relative to cAMP agonist control] (inactive) | 1.39% [at 30.8 µM] (inactive) | 27.4% [at 30.8 µM] (inactive)
34 | CC(C)Sc1nc2sccc2c(=O)n1-c1ccccc1 | inactive | inactive | inactive | 42.6 µM (active) | inactive | inactive |  |  | 
35 | CCn1c2ccccc2c2nnc(SCC(=O)N(C)C3CCS(=O)(=O)C3)nc21 (configuration not stated) | inactive | inactive |  | inactive |  |  | 3.11% [at 17.1 µM, percent relative to cAMP agonist control] (inactive) | 5.48% [at 30.8 µM] (inactive) | 4.22% [at 30.8 µM] (inactive)
36 | CC(C)CNc1cc(Cl)c(S(=O)(=O)NCC(C)C)cc1C(=O)O | inactive | inactive |  | inactive |  |  | 1.7% [at 17.1 µM, percent relative to cAMP agonist control] (inactive) | 8.12% [at 30.8 µM] (inactive) | -0.574% [at 30.8 µM] (inactive)
37 | C#Cc1ccc([C@@H]2C=C(C(=O)NCc3nc4ccccc4[nH]3)O[C@H](OCC)[C@H]2CCCO)cc1 | inactive | inactive |  | inactive |  |  | 7.11% [at 17.1 µM, percent relative to cAMP agonist control] (inactive) | -6.31% [at 30.8 µM] (inactive) | 30.9% [at 30.8 µM] (inactive)
38 | CC(=N\NC(=O)c1ccccc1)/C(=N/O)C(=O)Nc1ccccc1 | 3.16 µM (active) | inactive |  | inactive |  |  | 7.97% [at 17.1 µM, percent relative to cAMP agonist control] (inactive) | 9.03% [at 30.8 µM] (inactive) | 27.9% [at 30.8 µM] (inactive)
39 | CC(NCc1cccn1C)c1ccccc1 (configuration not stated) | inactive | inactive | inactive | inactive | inactive | inactive |  |  | 
40 | Nc1[nH]c(C(=O)c2ccccc2)c(-c2ccccc2C(F)(F)F)c1C(=O)NCCc1cccs1 | inactive | inactive | inactive | inactive | inactive | inactive |  |  | 
41 | COc1ccc(/C=C2/SC(=S)N(NS(=O)(=O)c3ccccc3)C2=O)cc1 | 39.8 µM (active) | inactive |  | inactive |  |  | -0.663% [at 17.1 µM, percent relative to cAMP agonist control] (inactive) | -9.92% [at 30.8 µM] (inactive) | -1.02% [at 30.8 µM] (inactive)
42 | Cc1ccc(C)c(NC(=O)CN(C)C(=O)c2cccc(S(=O)(=O)N3CCCC3)c2)c1 | inactive | inactive | inactive | inactive | inactive | inactive |  |  | 
